This is a sample that favours compounds with a hit; in the whole collection about 2.1% have one here.
TDP43 rescue – qHTS of TDP-43 Inhibitors | TDP-43 expressing yeast growth rescue, BacTiter-Glo, 24 h | Potency, µM (highest dose often 46.1 µM), inactives show top-dose growth rescue (activation), hits mostly activators | 410,000 tested, 1.8% active; further: % of control where 0% means no effect; nearly all actives have a fitted effect of over 50% in size
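In this qHTS, compounds that restore growth of yeast expressing TDP-43 appear as activators. Cells (OD600=0.02, galactose medium, raffinose-pregrown) are incubated with compound 24 hr at 30 deg C and growth is quantified by BacTiter-Glo.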
aSyn yeast inh – qHTS of alpha-syn Inhibitors | Potency, µM (doses to about 46.1 µM), without a hit: at the highest dose growth rescue (activation), actives largely listed as activators | 370,000 tested, 0.14% active | Yeast expressing alpha-synuclein, growth rescue, BacTiter-Glo, 24 h; further: % of control where 0% means no effect; nearly all actives have a fitted effect of over 65% in size
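Galactose-induced alpha-syn yeast (OD600=0.02, raffinose-pregrown) + pinned cpd, 24 hr, 30 deg C; growth by BacTiter-Glo luminescence. Growth restoration scores as activation.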
FUS yeast rescue – qHTS for Suppressors of FUS Proteinopathy: Primary screen using FUS-linked yeast assay; 390,000 tested, 0.24% active; Potency, µM (top dose mostly 76.6 µM), actives largely listed as activators; S. cerevisiae FUS-expressing, growth rescue, OD600, 24 h;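 further: plate controls were DMSO vehicle for no effect and reference control for full effect; nearly all actives have a fitted effect of over 55% in size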
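Compound concentration series was pinned onto galactose-induced FUS-expressing yeast seeded at OD 0.005. Plates sat 24hr at 30C; absorbance at 600 nm gave growth. DMSO served as background control.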
Abeta yeast res – qHTS for compounds that reverse cellular toxicity of Amyloid beta (A-beta) peptide in yeast: Primary Screen; 410,000 tested, 0.063% active; Potency, µM (highest dose often 46.1 µM), most hits filed as activators; yeast expressing A-beta42, growth rescue, OD600, 48 h; response scale: 0% DMSO, 100% iron-clioquinol control; further: nearly all actives have a fitted effect of over 55% in size
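Yeast growth medium received pinned compounds, then yeast cells expressing toxic A-beta were added; plates incubated at 30 C for 48 hr. Growth read as absorbance at 600 nm, normalized to DMSO and equimolar FeCl3 plus clioquinol controls.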
An asterisk follows results filed as active; i = inactive; ? = inconclusive; / = not tested or not shown; [ ] = another dose, or the depositor's remark. The call rests on the fitted dose curve; in most records, active means well fitted curve in the direction sought with a large enough effect; inconclusive means small, poorly fitted or top-dose-only effect, or another doubt; inactive means no such curve, though single readings can be large; an effect the other way counts as inactive or inconclusive. Potency means the concentration at half of the fitted maximal effect.

SMILES	TDP43 rescue	aSyn yeast inh	FUS yeast rescue	Abeta yeast res
COc1ccccc1NC(=O)C(C)OC(=O)Cc1ccsc1 (centres undefined)	30%	2%	i	i
COc1ccc(-c2nc3ccc([N+](=O)[O-])cc3[nH]2)cc1	16%	11%	i	i
CN(C)S(=O)(=O)Oc1ccsc1C(=O)Nc1cccc(Cl)c1	13µM*	-9%	i	i
Cc1ccc(-c2csc3ncnc(SCC(=O)NCc4ccc5c(c4)OCO5)c23)cc1	-1%	2%	i	i
COc1ccccc1CCNC(=O)Cc1ccc(NC(=O)N2CCSc3ncccc32)cc1	-3%	/	i	i
COc1ccc(C2SCCN2C(=S)Nc2cccc(Cl)c2)cc1 (centres undefined)	18µM*	19%	/	i
CCOC(=O)C1=C(Nc2ccc(Cl)cc2)OCC1=O	11µM*	-1%	i	i
COc1cc(-c2c(NC(=O)c3ccco3)oc3c(C)cccc3c2=O)cc(OC)c1OC	-10%	-6%	i	i
Fc1cccc(CNC2CCC23CCC(c2ccccc2)CC3)c1 (centres undefined)	/	/	i	/
Nc1nc(SCc2ccc(Cl)cc2)ns1	16µM*	-5%	i	?
CCN1CCN(Cc2ccc(NC(=O)c3cc(NC(=O)c4cc(-c5ccc(OC)cc5)n[nH]4)cc(OC)c3)cc2C(F)(F)F)CC1	-2%	-6%	28µM*	i
COc1ccc([C@H]2N[C@]3(CCCN(CC4CCCCC4)C3=O)[C@H]3C(=O)N(Cc4ccccc4)C(=O)[C@@H]23)cc1	6%	11%	?	i
CCOC(=O)N1CCc2c(sc3c2c(=O)n(Cc2ccccc2)c(=O)n3CC(=O)Nc2ccc(C)cc2C)C1	8%	/	i	i
CC(=O)OC[C@@H]1CN(Cc2cccc(C(F)(F)F)c2)C[C@H](n2cnc3c(NCc4ccco4)ncnc32)O1	11µM*	3%	?	i
COc1ccc(Cc2c(-c3ccco3)nc3ccc(Br)cn23)c(C)c1	4.5µM*	?	i	i
O=[N+]([O-])c1cc(S(=O)(=O)Oc2ccccc2)ccc1Cl	11µM*	-6%	/	i
CC(=O)Oc1ccc2cc(-c3ccccc3)c(=O)oc2c1	?	0%	i	i
O=C(NC1CCCCCC1)c1ccc(CS(=O)(=O)Cc2ccccc2F)o1	1%	3%	i	i
O=c1c(Cl)c(Cl)cnn1Cc1ccccc1Cl	35µM*	4%	/	i
CN(C)C(=O)c1ccc(NC(=O)c2ccc(-c3ccc(Cl)cc3)o2)cc1	?	-8%	/	i
Cc1ccc(NC(=O)c2cc(-c3ccc(C)o3)nc3ccccc23)cc1	?	28%	?	i
COc1ccc(N(Cc2cccs2)C(=O)Nc2cccc(Cl)c2)cc1	-6%	/	i	i
CCCOc1ccc(F)cc1-c1cc(C(=O)Nc2cc(OC)ccc2OC)[nH]n1	5%	-12%	i	i
COc1ccc(C/C(=N\O)c2ccc(OC)cc2)cc1	14µM*	3%	i	i
Cc1ccccc1Cn1cnc2ccccc2c1=O	?	5%	i	i
SMILES	TDP43 rescue	aSyn yeast inh	FUS yeast rescue	Abeta yeast res
Cc1ccc(-c2nc3c4ccccc4ccn3c2Cc2ccccc2)cc1	0%	0%	?	i
CCCCCCCCN1C(=O)[C@H](CC(=O)N2CCOCC2)C[C@@]2(C(=O)OC)CC(C)(C)CC=C12	?	?	13µM*	i
CCC(=O)Oc1ccc(-c2nc3ccccc3c(=O)o2)cc1	4µM*	/	i	i
COc1ccc(CNC(=O)c2cc(-c3cccs3)on2)cc1	5.6µM*	-4%	i	i
O=C(COC(=O)/C=C/c1ccc(F)cc1)NCC1CCCO1 (centres undefined)	22%	3%	i	i
O=C1NC[C@H](Cc2ccccc2)N(CC2CCN(CCC34CC5CC(CC(C5)C3)C4)CC2)C1=O	-13%	-2%	i	i
COc1cc(OC)c(C(=O)/C=C/c2ccccc2)c(O)c1O	13µM*	7%	i	i
COc1ccc(Cl)cc1NC(=O)CCc1ccccc1	8.9µM*	1%	i	i
CCOc1ccccc1NC(=O)C(OC(=O)c1cnc(C)cn1)c1ccccc1 (centres undefined)	18µM*	12%	i	?
CS(=O)(=O)c1ncc(Cl)c(C(=O)N2CCN(c3cccc(Cl)c3)CC2)n1	13µM*	9%	i	i
Cn1cnc2c1c(=O)n(Cc1ccccc1)c(=O)n2C	16%	-2%	i	i
O=C(c1ccco1)N1CC2(CC(c3ccc(Cl)cc3)=NO2)CN1Cc1ccc(Br)cc1 (centres undefined)	32µM*	12%	i	i
COc1cccc(C2CC(=O)Nc3c2ccc(C)c3C)c1OC (centres undefined)	18µM*	/	i	i
S=C1SCN(Cc2ccco2)CN1Cc1ccco1	?	-20%	i	i
C[C@H](O)[C@@H]1CN2CCc3ccc(N4CCOCC4)cc3[C@@H]2C[C@@H]1N(C)C(=O)c1ccccc1F	/	/	i	/
CC(=O)N1N=C(c2ccco2)CC1c1ccc(Br)cc1 (centres undefined)	20µM*	4%	i	i
CCS(=O)(=O)c1nc(S(=O)(=O)c2ccc(Cl)cc2)c(NCc2ccc(Cl)cc2)s1	7%	/	i	i
CCC[C@H]1NC(=O)[C@H](C)N(C)C(=O)C(C)(C)C(=O)C(C)NC(=O)[C@H](Cc2ccc(OC)cc2)N(C)C(=O)[C@H](C(C)C)N(C)C(=O)CNC(=O)[C@H](CC(C)C)N(C)C(=O)CNC(=O)[C@H]([C@@H](C)CC)OC(=O)[C@H]1C (some centres undefined)	35µM*	11%	?	i
C=CCn1c(NC(=O)c2ccccc2)nc2ccccc21	18µM*	2%	i	i
O=C(OCc1csc(Nc2ccccc2)n1)c1ccc(Cl)cc1	10µM*	-17%	i	?
Cc1noc(C)c1CSc1nc2ccccc2[nH]1	-3%	-7%	i	i
O=C(O)c1cccc(Oc2ccc([N+](=O)[O-])cc2)c1	18µM*	19%	i	i
O=[N+]([O-])c1cccc(SSc2cccc([N+](=O)[O-])c2)c1	-94%	-78%	i	i
CCCc1ccc(OCC(=O)O)cc1	-10%	0%	i	i
Fc1ccc(NC(=S)Nc2nccs2)cc1	22µM*	-12%	i	?
NC(=O)[C@@H]1CC2(CC(c3cccc(NC(=O)CC(c4ccccc4)c4ccccc4)c3)=NO2)CN1C(=O)c1ccc(Cl)cc1 (some centres undefined)	-9%	0%	28µM*	i
O=C(CCCOc1ccc(Br)cc1)NCCc1ccc(OC(F)F)cc1	0%	16%	i	?
O=C(NC[C@H]1CCCO1)c1cccc2c1C(=O)c1ccc(-c3ccc(F)cc3OCc3ccccc3)cc1S2(=O)=O	-2%	?	22µM*	i
Cc1ccc(NC(=O)N2CCCC(c3ccccc3)C2)cc1 (centres undefined)	18µM*	-3%	i	i
